BoNT F protease = inhibitors of Botulinum neurotoxin F light chain protease. Multiplex microsphere protease cleavage assay, flow cytometry. inhibition, % at 10 µM. 360,000 compounds, 0.22% hits. AID 588497; in the data active means inhibition above about 35%, passing the limit was not always enough; inconclusive means no clear call, values can overlap the other calls; further: plate controls were buffer without enzyme for full effect and enzyme alone for no effect
MazF activator = increases E. coli MazEF RNase cleavage of RNA. FAM/BHQ RNA-DNA oligo cleavage fluorescence, 5 h. activation, % at 20 µM. 350,000 compounds, 0.32% hits; in the data active means activation above about 50%
Target sequence (P0AE70 whole entry, looked up): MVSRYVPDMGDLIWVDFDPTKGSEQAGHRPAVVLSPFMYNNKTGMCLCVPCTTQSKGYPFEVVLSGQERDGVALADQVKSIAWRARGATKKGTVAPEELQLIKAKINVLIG
Autofluor counter = compound fluorescence in toxin protease inhibitor counterscreen | compound autofluorescence counterscreen, microsphere flow cytometry; stronger effect = higher value | fluorescence intensity (no concentration beside the values) | 360,000 compounds, 3.1% hits | AID 624483; in the data active means fluorescence intensity above about 16000; inconclusive means no clear call, values can overlap the other calls
BoNT-A LC inh2 = BoNT A light chain protease inhibition; multiplex microsphere protease substrate cleavage, flow cytometry; inhibition, % at 10 µM; 360,000 compounds, 0.17% hits; further: plate controls were buffer without enzyme for full effect and enzyme alone for no effect
Anthrax LF inh2 = inhibitors of Bacillus anthracis lethal factor protease. P15917. multiplex microsphere protease cleavage assay, LF. inhibition, % at 10 µM. 360,000 compounds, 0.12% hits. AID 588501; further: plate controls were buffer without enzyme for full effect and enzyme alone for no effect
DUSP3 inh = inhibitors of human VHR1 phosphatase (DUSP3). inhibition, % at 13.3 µM. AID 1654. recombinant VHR phosphatase, pNPP absorbance. 290,000 compounds, 0.52% hits; in the data active means inhibition above about 50%
Target sequence (P51452 whole entry, looked up): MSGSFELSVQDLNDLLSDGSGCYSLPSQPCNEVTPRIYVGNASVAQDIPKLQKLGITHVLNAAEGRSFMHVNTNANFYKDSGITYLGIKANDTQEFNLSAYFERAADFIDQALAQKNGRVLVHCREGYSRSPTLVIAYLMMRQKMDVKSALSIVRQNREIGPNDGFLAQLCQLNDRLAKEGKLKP
BoNTA LC inh 1 = BoNT/A light chain protease inhibition. shares compounds with BoNT F protease. multiplex microsphere protease assay, flow cytometry. inhibition, % at 10 µM. 720 compounds, 3% hits; in the data active means inhibition above about 32%
BoNTF LC inh 1 = BoNT/F light chain protease inhibition; shares compounds with BoNT F protease; multiplex microsphere protease cleavage assay, flow cytometry; inhibition, % at 10 µM; 720 tested, under 10 active; AID 602140; call rule not given here
LF protease CP1 = blocks anthrax lethal factor protease. shares compounds with BoNT F protease. multiplex microsphere protease cleavage assay, LF. inhibition, % at 10 µM. 720 tested, under 10 active; call rule not given here
* = called active by the depositor. The list is not random: actives were taken first. Their share in the collection is about 4.1%. Unless noted, no stated cut-off is given here; in the data, active means inhibition above about 30%; inconclusive means no clear call, values can overlap the other calls; inactive means below that.

`Cc1ccc(C2CC(c3ccc(NS(C)(=O)=O)cc3)=NN2C(=O)c2ccco2)cc1` (stereo not drawn) gave BoNT F protease 36.1*, MazF activator 0.4, Autofluor counter 2791, BoNT-A LC inh2 3.3, Anthrax LF inh2 1.5, DUSP3 inh 0.1, BoNTA LC inh 1 0.7, BoNTF LC inh 1 -3.9 and LF protease CP1 0.3.
For CCN(CC)c1ccc(C(=O)NC(=S)N2CCN(Cc3ccc4c(c3)OCO4)CC2)cc1 the results were BoNT F protease 51.4*, MazF activator 4.3, Autofluor counter 22907*, BoNT-A LC inh2 -12.8, Anthrax LF inh2 5.6, DUSP3 inh -8.8, BoNTA LC inh 1 -11.9, BoNTF LC inh 1 -5.3 and LF protease CP1 -2.9.
For Cc1cc(S(=O)(=O)Nc2ccc(C(=O)NCC(C)(C)N3CCOCC3)cc2)ccc1F the results were BoNT F protease -3.2, MazF activator 5.1, Autofluor counter 4513, BoNT-A LC inh2 -0.2, Anthrax LF inh2 -0.7 and DUSP3 inh -1.5.
CCSC1=C(C#N)C(c2ccccc2Cl)CC(=O)N1 (stereo not drawn) was read as BoNT F protease 0.0, MazF activator -4.0, Autofluor counter 4259, BoNT-A LC inh2 1.3, Anthrax LF inh2 4.9 and DUSP3 inh 15.7.
`CCOC(=O)CCCCC(=O)c1[nH]c(=O)[nH]c1CN1CCOCC1` gave BoNT F protease 58.8*, MazF activator -6.7, Autofluor counter 5310, BoNT-A LC inh2 9.5, Anthrax LF inh2 4.1, DUSP3 inh -11.0, BoNTA LC inh 1 -1.0, BoNTF LC inh 1 -3.2 and LF protease CP1 -0.6.
COc1ccc(C(=O)NC(=S)Nc2ccc3oc(=O)ccc3c2)cc1OC was read as BoNT F protease 7.6, MazF activator -4.2, Autofluor counter 9972, BoNT-A LC inh2 -0.4, Anthrax LF inh2 -4.0 and DUSP3 inh -3.6.
Screening Cc1ccc(Nc2c(O)nc[nH]c2=O)cc1 returned BoNT F protease -4.8, MazF activator 0.7, Autofluor counter 4135, BoNT-A LC inh2 0.1 and Anthrax LF inh2 -5.0.
For COc1ccccc1C(=O)N1[C@@H](C(C)C)COc2cc(Br)ccc2S1(=O)=O the results were BoNT F protease 5.1, MazF activator -1.0, Autofluor counter 3383, BoNT-A LC inh2 0.0 and Anthrax LF inh2 0.7.
Cc1ccc(OCCCC(=O)Nc2ccc(S(N)(=O)=O)cc2)cc1 was read as BoNT F protease 40.9*, MazF activator -0.8, Autofluor counter 4147, BoNT-A LC inh2 4.7, Anthrax LF inh2 -3.9, DUSP3 inh 1.2, BoNTA LC inh 1 -0.3, BoNTF LC inh 1 -2.5 and LF protease CP1 -2.9.
CC(C)CCn1c(-c2nonc2N)nc2ccccc21 was read as BoNT F protease 32.3, MazF activator 0.4, Autofluor counter 3532, BoNT-A LC inh2 1.1, Anthrax LF inh2 -7.2, DUSP3 inh -22.0, BoNTA LC inh 1 -0.6, BoNTF LC inh 1 -3.5 and LF protease CP1 -2.5.
For CN(CC(=O)Nc1ccccc1Br)C(=O)COc1cccc2c1OC(C)(C)C2 the results were BoNT F protease 9.8, MazF activator -2.1, Autofluor counter 5544, BoNT-A LC inh2 1.8 and Anthrax LF inh2 8.3.
NC(=O)c1sc2nc(-c3ccccc3)ccc2c1N was read as BoNT F protease -25.1, MazF activator 11.8, Autofluor counter 4010, BoNT-A LC inh2 0.3, Anthrax LF inh2 17.8 and DUSP3 inh -7.4.
Screening CSc1ccc(CN(C)CC(=O)NCCc2ccccc2)cc1 returned BoNT F protease 39.5*, MazF activator -3.1, Autofluor counter 3529, BoNT-A LC inh2 2.2, Anthrax LF inh2 2.6, DUSP3 inh 21.1, BoNTA LC inh 1 -0.6, BoNTF LC inh 1 -1.6 and LF protease CP1 -3.7.
Screening CC(C)OC(=O)c1c(NC(=O)CCC(=O)O)sc2c1CCCCC2 returned BoNT F protease -1.1, MazF activator 0.7, Autofluor counter 2443, BoNT-A LC inh2 -0.3, Anthrax LF inh2 -2.5 and DUSP3 inh 3.5.
`Cc1nc(C)c(-c2ccn(C(=O)NC(C)C)n2)s1` gave BoNT F protease 38.3*, MazF activator -15.5, Autofluor counter 3164, BoNT-A LC inh2 0.8, Anthrax LF inh2 3.2, DUSP3 inh 8.7, BoNTA LC inh 1 1.7, BoNTF LC inh 1 -2.0 and LF protease CP1 2.6.
Screening COc1cc(C(O)c2nc(-c3ccncc3)cs2)ccc1F (stereo not drawn) returned BoNT F protease -4.1, Autofluor counter 4202, BoNT-A LC inh2 -0.9 and Anthrax LF inh2 -8.6.
For Cc1cccc(C)c1-n1nnnc1C1(C)CCC(=O)N1CC1CCCCC1 (stereo not drawn) the results were BoNT F protease 1.8, Autofluor counter 4108, BoNT-A LC inh2 0.0 and Anthrax LF inh2 -3.4.
`CN1CCCC(C#CC(O)(c2ccccc2)c2ccccc2)C1` (stereo not drawn) gave BoNT F protease -24.2, MazF activator 2.0, Autofluor counter 2555, BoNT-A LC inh2 -3.9, Anthrax LF inh2 -2.3 and DUSP3 inh 3.1.
CCOc1ccc(NC(=O)c2ccc3[nH]c(=O)c(=O)[nH]c3c2)cc1 was read as BoNT F protease -11.6, MazF activator 6.2, Autofluor counter 5759, BoNT-A LC inh2 -1.9, Anthrax LF inh2 -3.5 and DUSP3 inh 19.7.
For O=C1C2C3C=CC(CC3)C2S(=O)(=O)C2C3C=CC(CC3)C12 (stereo not drawn) the results were BoNT F protease -3.6, MazF activator 1.0, Autofluor counter 3837, BoNT-A LC inh2 -0.3 and Anthrax LF inh2 -9.6.
COc1ccccc1CN1CCSCC1 was read as BoNT F protease 70.8*, MazF activator -11.9, Autofluor counter 10448, BoNT-A LC inh2 12.0, Anthrax LF inh2 13.9, DUSP3 inh 6.4, BoNTA LC inh 1 -1.5, BoNTF LC inh 1 -13.2 and LF protease CP1 -3.5.
CC(C(=O)NCc1ccccc1Cl)n1cc([N+](=O)[O-])cn1 (stereo not drawn) was read as BoNT F protease 37.7*, MazF activator 4.8, Autofluor counter 3781, BoNT-A LC inh2 -1.0, Anthrax LF inh2 -15.1, DUSP3 inh 2.3, BoNTA LC inh 1 0.5, BoNTF LC inh 1 -3.7 and LF protease CP1 -0.7.
`Cc1cccc(C(C)C)c1NC(=O)C1CN(S(=O)(=O)c2ccccc2)CCN1S(=O)(=O)c1ccccc1` (stereo not drawn) gave BoNT F protease 14.0, MazF activator -3.2, Autofluor counter 6056, BoNT-A LC inh2 38.4*, Anthrax LF inh2 37.3*, DUSP3 inh 4.6, BoNTA LC inh 1 1.7, BoNTF LC inh 1 -3.8 and LF protease CP1 -0.3.

Screens: PubChem BioAssay, several laboratories
